One experiment deals with PGR (gene 5241) (UniProt P06401). The experiment can be described thus: NVS_NR_hPR: NovaScreen (NVS) Nuclear Receptor Binding Assay for human Progestron Receptor (PR) (AID 2283360).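 Also: active means loss of bound radioligand signal versus DMSO baseline.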 A digest of the protocol: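 Radioligand competition binding on receptor extracted from T47D cells, read by scintillation counting 18 h after dosing. Loss of signal versus DMSO; primary screen in duplicate at 25 uM, actives followed in concentration series.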
Sequence of PGR (gene 5241) (P06401 whole entry, looked up): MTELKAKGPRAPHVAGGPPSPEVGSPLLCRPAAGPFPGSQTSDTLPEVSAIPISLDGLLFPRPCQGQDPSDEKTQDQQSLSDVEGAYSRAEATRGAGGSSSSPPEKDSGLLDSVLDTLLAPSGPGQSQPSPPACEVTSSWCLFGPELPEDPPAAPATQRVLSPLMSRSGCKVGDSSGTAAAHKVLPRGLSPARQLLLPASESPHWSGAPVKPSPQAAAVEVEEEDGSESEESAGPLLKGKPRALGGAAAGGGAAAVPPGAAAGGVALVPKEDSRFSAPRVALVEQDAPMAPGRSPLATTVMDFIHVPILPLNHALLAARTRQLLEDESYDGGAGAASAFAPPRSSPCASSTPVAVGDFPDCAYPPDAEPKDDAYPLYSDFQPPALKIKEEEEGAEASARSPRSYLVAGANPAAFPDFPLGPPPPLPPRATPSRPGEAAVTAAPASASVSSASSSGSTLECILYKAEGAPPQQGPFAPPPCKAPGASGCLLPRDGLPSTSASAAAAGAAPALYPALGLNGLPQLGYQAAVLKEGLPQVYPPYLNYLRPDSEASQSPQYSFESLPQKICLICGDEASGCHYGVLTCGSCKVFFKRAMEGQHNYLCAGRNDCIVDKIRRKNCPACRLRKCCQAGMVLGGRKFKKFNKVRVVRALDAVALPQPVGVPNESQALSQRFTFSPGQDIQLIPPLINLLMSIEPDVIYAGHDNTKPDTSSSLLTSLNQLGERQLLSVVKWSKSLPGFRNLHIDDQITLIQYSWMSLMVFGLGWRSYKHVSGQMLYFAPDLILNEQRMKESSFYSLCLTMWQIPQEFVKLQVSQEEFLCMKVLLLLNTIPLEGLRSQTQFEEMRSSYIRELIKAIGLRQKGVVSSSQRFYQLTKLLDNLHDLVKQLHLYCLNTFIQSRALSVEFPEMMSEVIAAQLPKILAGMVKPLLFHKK

The target in experiment [1] is human Thyroid Receptor Alpha (TRa), THRA (gene 7067) (UniProt P10827). The experiment can be described thus: NVS_NR_hTRa_Antagonist: NovaScreen (NVS) Nuclear Receptor Binding Assay for human Thyroid Receptor Alpha Antagonism (TRa) (AID 2283362). In outline: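 Cell-free AlphaLISA chemiluminescent binding read 1 h after dosing, antagonist mode; signal loss versus DMSO baseline. Primary screen in duplicate at 25 uM, then concentration series for actives.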
Sequence of human Thyroid Receptor Alpha (TRa), THRA (gene 7067) (P10827 whole entry, looked up): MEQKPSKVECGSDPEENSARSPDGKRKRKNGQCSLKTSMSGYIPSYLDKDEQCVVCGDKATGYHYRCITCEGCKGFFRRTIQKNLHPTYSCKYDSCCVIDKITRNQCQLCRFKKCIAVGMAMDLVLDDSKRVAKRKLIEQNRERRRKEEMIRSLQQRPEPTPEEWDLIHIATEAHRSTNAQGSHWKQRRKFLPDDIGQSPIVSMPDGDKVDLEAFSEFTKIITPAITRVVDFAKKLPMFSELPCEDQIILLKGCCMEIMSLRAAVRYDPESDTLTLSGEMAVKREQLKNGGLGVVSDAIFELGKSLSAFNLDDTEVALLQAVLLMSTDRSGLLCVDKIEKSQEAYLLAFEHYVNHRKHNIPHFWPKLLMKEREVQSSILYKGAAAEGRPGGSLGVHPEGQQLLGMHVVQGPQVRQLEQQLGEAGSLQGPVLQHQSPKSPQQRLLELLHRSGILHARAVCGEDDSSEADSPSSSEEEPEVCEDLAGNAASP

Experiment [2] concerns the target guinea pig Sigma Receptor, Non-selective Binding, SIGMAR1 (gene 100135589) (UniProt Q60492). Nature of the experiment: NVS_OR_gSIGMA_NonSelective: NovaScreen (NVS) Nuclear Receptor Binding Assay for guinea pig Sigma Receptor, Non-selective Binding (AID 2283367). In outline:
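Guinea pig brain membrane sigma sites were labelled with a radioligand, and bound radioactivity was counted after filtration 1 h post-dose. Compounds were screened at 25 uM in duplicate, then retested as concentration series when active.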

Experiment [3] addresses human Adenosine Transporter (Adot), SLC29A1 (gene 2030) (UniProt Q99808). Nature of the experiment: NVS_TR_hAdoT: NovaScreen (NVS) Transporter Assay for human Adenosine Transporter (Adot) (AID 2283368). A digest of the protocol:
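Binding displacement on U937 extracted protein, read 1 h post-dose by filtration and scintillation counting. Primary duplicate test at 25 uM, then singleton concentration series with 50 uM top; DMSO baseline.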

The subject of experiment [4] is guinea pig Dopamine Transporter (DAT), gene 100714898. Nature of the experiment: NVS_TR_gDAT: NovaScreen (NVS) Transporter Assay for guinea pig Dopamine Transporter (DAT) (AID 2283369).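 Also: active compounds lower bound radioligand signal relative to DMSO.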 How it is done:
NVS_TR_gDAT is a biochemical, single-readout assay that uses extracted gene-proteins from Guinea pig striatal membranes in a tissue-based cell-free assay. Measurements were taken 2 hours after chemical dosing in a 48-well plate.NVS_TR_gDAT is one of one assay component(s) measured or calculated from the NVS_TR_gDAT assay. It is designed to make measurements of radioligand binding, a form of binding reporter, as detected with scintillation counting signals by Filter-based radiodetection technology.Data from the assay component NVS_TR_gDAT was analyzed into 1 assay endpoint. This assay endpoint, NVS_TR_gDAT, was analyzed in the positive analysis fitting direction relative to DMSO as the negative control and baseline of activity. Using a type of binding reporter, loss-of-signal activity can be used to understand changes in the binding as they relate to the gene Slc6a3. Furthermore, this assay endpoint can be referred to as a primary readout, because the performed assay has only produced 1 assay endpoint. To generalize the intended target to other relatable targets, this assay endpoint is annotated to the transporter intended target family, where the subfamily is neurotransmitter transporter.
Binding assays used specific radioligands (tritiated, iodinated) with non-radioactive competitive displacement ligands in agonist or antagonist protocols (as indicated) and various reference compounds and inhibitors to titrate specific binding to receptors and transporters. Most enzyme assays (CYPs, kinases, phosphatases, proteases, HDACs) used recombinant protein and specific substrates (fluorescence mostly, some colorimetric and radioactive) and inhibitors, followed by a biochemical separation of substrate and product. All assays for the biochemical HTS were initially run in duplicate at a single concentration (10 uM for CYP450 assays and 25 uM for all others). Assay-chemical combinations meeting a pre-defined threshold (e.g., 30% inhibition and other criteria defined below) were then run in singleton concentration-response format with maximum concentration of 20 uM for CYPs and 50 uM for all others. Each assay was run with positive and negative controls, and concurrent controls on every plate. The follow-up (secondary) screen tested active chemical-pairs in concentration series, as well as a few additional assays not tested in the primary screen, some selected negative inactives, and several cases re-run in the concentration series for confirmatory purposes.

For experiment [5], the target named is Peroxisome proliferator-activated receptor gamma (Homo sapiens) (UniProt P37231). The experiment can be described thus: NVS_NR_hPPARg: NovaScreen (NVS) Nuclear Receptor Binding Assay for human Peroxisome Proliferator-activated Receptor gamma (PPARg) (AID 2283370). A digest of the protocol:
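Cell-free fluorescence polarization binding to human PPARg protein, read 2 h after dosing. Primary screen in duplicate at 25 uM, actives followed in concentration series; loss of signal relative to DMSO scored.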

In experiment [6] the target is Glucocorticoid receptor (Homo sapiens) (UniProt P04150). Nature of the experiment: NVS_NR_hGR: NovaScreen (NVS) Nuclear Receptor Binding Assay for human Glucocorticoid Receptor (GR) (AID 2283363). In outline:
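Compounds first tested in duplicate at 25 uM, actives followed up in concentration series. Binding to extracted GR protein measured as competitive radioligand displacement, filter scintillation read 16 h post-dosing, normalised to DMSO.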

Experiment [7] addresses Nuclear receptor subfamily 1 group I member 2 (Homo sapiens) (UniProt O75469). Nature of the experiment: NVS_NR_hPXR: NovaScreen (NVS) Nuclear Receptor Binding Assay for human Pregnane X Receptor (PXR) (AID 2283365).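 Also: a drop in FRET signal versus DMSO baseline means the compound binds.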 A digest of the protocol:
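Cell-free TR-FRET binding assay with extracted human PXR protein, read 2 h after dosing. Primary screen run in duplicate at 25 uM, actives followed in concentration series; loss of signal fitted against DMSO baseline.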

Records with an inconclusive call do not appear. The source made the active and inactive calls. The calls were made as follows: active = hit-call score of the fitted dose curve at least 0.9, where 1 is the maximum; inconclusive = response in the unintended direction; inactive = score below 0.9.

Sequence of Peroxisome proliferator-activated receptor gamma (Homo sapiens) (P37231 whole entry, looked up): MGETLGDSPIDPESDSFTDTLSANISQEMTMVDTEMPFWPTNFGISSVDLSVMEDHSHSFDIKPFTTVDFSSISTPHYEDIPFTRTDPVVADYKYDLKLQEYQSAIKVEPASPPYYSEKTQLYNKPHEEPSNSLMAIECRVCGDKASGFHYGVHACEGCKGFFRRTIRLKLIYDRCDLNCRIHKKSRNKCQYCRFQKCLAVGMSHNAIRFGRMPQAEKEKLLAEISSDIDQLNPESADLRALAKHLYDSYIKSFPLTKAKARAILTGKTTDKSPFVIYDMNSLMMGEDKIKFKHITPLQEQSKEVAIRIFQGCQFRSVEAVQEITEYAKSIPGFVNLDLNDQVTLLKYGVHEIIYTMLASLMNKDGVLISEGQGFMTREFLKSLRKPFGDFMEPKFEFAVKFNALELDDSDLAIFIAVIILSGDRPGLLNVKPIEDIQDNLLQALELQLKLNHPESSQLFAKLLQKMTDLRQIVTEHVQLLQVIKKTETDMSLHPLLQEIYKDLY
Sequence of guinea pig Sigma Receptor, Non-selective Binding, SIGMAR1 (gene 100135589) (Q60492 whole entry, looked up): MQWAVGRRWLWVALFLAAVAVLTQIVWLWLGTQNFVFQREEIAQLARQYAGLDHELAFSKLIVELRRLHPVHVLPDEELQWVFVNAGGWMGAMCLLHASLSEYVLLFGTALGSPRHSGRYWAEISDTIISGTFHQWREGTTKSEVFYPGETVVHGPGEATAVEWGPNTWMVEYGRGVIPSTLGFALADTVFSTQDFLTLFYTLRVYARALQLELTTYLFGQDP
Sequence of Nuclear receptor subfamily 1 group I member 2 (Homo sapiens) (O75469 whole entry, looked up): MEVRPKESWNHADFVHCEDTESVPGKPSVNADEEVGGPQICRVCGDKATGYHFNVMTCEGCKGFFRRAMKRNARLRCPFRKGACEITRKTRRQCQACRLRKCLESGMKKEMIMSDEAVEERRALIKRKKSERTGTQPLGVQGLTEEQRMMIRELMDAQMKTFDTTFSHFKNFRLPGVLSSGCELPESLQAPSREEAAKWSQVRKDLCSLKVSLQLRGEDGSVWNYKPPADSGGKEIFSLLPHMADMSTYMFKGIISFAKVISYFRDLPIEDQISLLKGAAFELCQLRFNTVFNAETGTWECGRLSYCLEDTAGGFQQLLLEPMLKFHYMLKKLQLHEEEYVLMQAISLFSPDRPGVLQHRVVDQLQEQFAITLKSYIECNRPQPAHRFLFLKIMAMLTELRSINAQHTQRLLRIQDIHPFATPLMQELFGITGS
Sequence of human Adenosine Transporter (Adot), SLC29A1 (gene 2030) (Q99808 whole entry, looked up): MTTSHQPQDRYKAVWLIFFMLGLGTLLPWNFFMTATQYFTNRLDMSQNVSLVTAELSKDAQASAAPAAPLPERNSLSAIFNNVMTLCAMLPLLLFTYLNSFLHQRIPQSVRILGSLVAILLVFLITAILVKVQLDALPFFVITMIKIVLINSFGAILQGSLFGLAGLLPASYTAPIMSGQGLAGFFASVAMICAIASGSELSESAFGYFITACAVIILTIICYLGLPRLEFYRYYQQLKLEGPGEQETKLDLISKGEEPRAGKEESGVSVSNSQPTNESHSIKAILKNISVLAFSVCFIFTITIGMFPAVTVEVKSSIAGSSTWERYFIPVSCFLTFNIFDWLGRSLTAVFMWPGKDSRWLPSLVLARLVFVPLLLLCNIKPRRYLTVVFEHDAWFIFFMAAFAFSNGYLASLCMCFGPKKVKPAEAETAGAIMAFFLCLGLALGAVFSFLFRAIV
Sequence of Glucocorticoid receptor (Homo sapiens) (P04150 whole entry, looked up): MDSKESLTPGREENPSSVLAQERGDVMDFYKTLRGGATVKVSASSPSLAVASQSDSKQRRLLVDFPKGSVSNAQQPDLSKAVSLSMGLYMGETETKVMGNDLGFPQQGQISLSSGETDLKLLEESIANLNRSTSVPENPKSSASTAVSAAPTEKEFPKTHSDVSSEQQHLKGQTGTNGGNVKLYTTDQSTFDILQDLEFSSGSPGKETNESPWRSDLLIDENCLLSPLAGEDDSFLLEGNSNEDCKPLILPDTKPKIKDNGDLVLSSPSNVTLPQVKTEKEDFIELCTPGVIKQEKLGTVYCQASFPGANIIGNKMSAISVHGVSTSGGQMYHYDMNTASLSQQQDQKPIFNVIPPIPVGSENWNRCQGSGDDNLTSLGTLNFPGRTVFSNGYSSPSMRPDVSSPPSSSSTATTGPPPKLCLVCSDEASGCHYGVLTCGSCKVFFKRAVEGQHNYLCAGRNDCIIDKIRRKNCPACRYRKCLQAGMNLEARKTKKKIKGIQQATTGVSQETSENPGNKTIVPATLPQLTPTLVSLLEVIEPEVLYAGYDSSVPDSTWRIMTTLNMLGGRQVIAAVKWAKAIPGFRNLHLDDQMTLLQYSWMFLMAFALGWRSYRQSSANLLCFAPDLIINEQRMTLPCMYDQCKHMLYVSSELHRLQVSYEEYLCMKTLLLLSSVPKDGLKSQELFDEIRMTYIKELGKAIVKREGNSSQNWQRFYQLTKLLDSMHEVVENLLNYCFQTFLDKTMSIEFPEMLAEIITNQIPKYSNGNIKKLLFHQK

Take `O=S(=O)(O)c1ccc(N=Nc2c(O)ccc3cc(S(=O)(=O)O)ccc23)cc1`: the result with PGR (gene 5241) was inactive.
On the same count and under the same terms, the value for `CCCc1ccccc1` was “inactive”.
For `CC(C)C(=O)Nc1ccc([N+](=O)[O-])c(C(F)(F)F)c1`, the call in experiment [1] and in experiment [2] was inactive.
In the case of `CCn1nc(C)c2c1C(=O)NCC(c1ccc(O)cc1)=N2`, the call in experiment [2], in experiment [3], in experiment [4] and in experiment [5] was inactive.
As to `CCCCC(CC)C(=O)OCCOCCOCCOC(=O)C(CC)CCCC` (configuration not stated), the call in experiment [1] and in experiment [2] was inactive.
As for `c1ccc2c(c1)-c1cccc3c1c-2cc1ccccc13`, the outcome in experiment [5] was inactive.
As usually defined, the AC50 is the concentration giving half of the maximal activity seen. For the compound `Cc1nccn1-c1ccc(Sc2cccc(C3(C(N)=O)CCOCC3)c2)cc1`, the AC50 with PGR (gene 5241) is 6.18 µM (active); in experiment [2], 19.7 µM (active); in experiment [4], 0.0243 µM (active). Moreover, the compound was called inactive in experiment [3] and in experiment [5].
In the case of `OCc1ccccc1`, the compound was classed as inactive (in the experiment with PGR (gene 5241); in experiment [5]).
In the case of `OC[C@H]1O[C@@](CO)(O[C@H]2O[C@H](CO)[C@@H](O)[C@H](O)[C@H]2O)[C@@H](O)[C@@H]1O`, the result with PGR (gene 5241) was inactive.
`c1ccc(C(O[C@@H]2CCCN(CCc3ccc4c(c3)OCO4)C2)c2ccccc2)cc1`: the outcome (with PGR (gene 5241); in experiment [1]; in experiment [6]) was inactive. Also, the concentration at half-maximal activity (AC50) in experiment [2] was 2.6 µM (active); in experiment [4] it was 0.943 µM (active).
With `CCc1ccc(O)c(C(C)(C)C)c1`, the compound was called inactive in the experiment with PGR (gene 5241).
On to `CCCCCCCC/C=C\CCCCCCCC(=O)OC[C@@H](O)[C@H]1OC[C@H](O)[C@H]1O`, for which the compound was called inactive in experiment [7].
For the compound `Cc1ncc([C@@H](CCCCCCc2ccc3c(n2)NCCC3)CC(=O)O)cn1`, the half-maximal activity concentration (AC50) in experiment [2] was 14.5 µM (active). In addition, in experiment [5], the call was inactive.
Take `OCCOCCOCCO`: the half-maximal activity concentration (AC50) in experiment [7] is 0.108 µM (active).
`OCC(CO)(CO)CO`: the outcome in experiment [7] was inactive.
For the compound `CCc1cccc(CC)c1N`, the outcome in the experiment with PGR (gene 5241) was inactive.
For the compound `Cc1nc(-c2ccccn2)ncc1C(=O)Nn1cc(C)c2cc(F)ccc21`, in experiment [7], the result was inactive.

The values above are taken from PubChem BioAssay (EPA / NIEHS).
